A selection: hits, their analogues and other compounds. The true share with any hit is near 4.5%.
aSyn 5UTR inh = MLPCN primary screen, SNCA 5' untranslated region. alpha-synuclein 5'UTR reporter, inhibitor activity. inhibition, % (tested at 7.5 µM). actives 0.82% (n = 300,000); in the data active means inhibition above about 60%;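 further: H4 neuroglioblastoma cells stably carrying SNCA 5'UTR luciferase fusion; 0% = DMSO wells and 100% = positive control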
Mdm2-MdmX inh = inhibitors of human Mdm2-MdmX association, primary screen, cell-based, luminescence, split luciferase, SaOS-2, uHTS | Protein Mdm4 (Homo sapiens) + E3 ubiquitin-protein ligase Mdm2 (Homo sapiens), … | SaOS-2 split-luciferase Mdm2/MdmX complementation | inhibition, % at 8 µM | actives 3% (n = 330,000);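 active means inhibition of at least 50% at 8 µM in the primary screen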
CSC inhib = cancer stem cell viability inhibitors, primary screen, luminescence | actives 1.1% (n = 300,000) | cancer stem cell-like cells viability | AID 2717, 2010 | inhibition, % at 7.5 µM; in the data active means inhibition above about 75%; tested in HMLE shEcad cells
697 NFkB inh = inhibitors of PMA/ionomycin-induced NF-kB reporter, 697 cells, primary screen, B-cell NF-kB inhibitor project, cell-based, luminescence, uHTS. 697 B-cell NF-kB luciferase reporter, 16 h. inhibition, % at 4 µM. actives 0.33% (n = 330,000); in the data active means inhibition above about 35%
Gli-Sufu antag = Gli-Sufu pathway antagonists, primary screen, luciferase luminescence, Sufu-KO-LIGHT cells, uHTS. Sufu-KO-LIGHT fibroblasts, Gli luciferase reporter luminescence. inhibition, % at 5 µM. actives 0.74% (n = 340,000). AID 588413, 2011;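 active means inhibition above about 55%, limit read from the data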;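 further: 0% = DMSO-treated cells and 100% = wells with medium but no cells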
Jurkat NFkB inh = inhibitors of induced NF-kB luciferase reporter, primary screen, TCR NF-kB activation inhibitor project, cell-based, luminescence, uHTS; AID 435003, 2010; inhibition, % at 4 µM; Jurkat, PMA/ionomycin-induced NF-kB luciferase reporter; actives 0.53% (n = 330,000); in the data active means inhibition above about 50%
Mdm2-MdmX conf = Mdm2-MdmX complex disruptors, retested hits, confirmation, luminescence, single concentration. inhibition, % at 8 µM. shares compounds with Mdm2-MdmX inh. actives 55% (n = 10,000). Mdm2-MdmX binding, luminescent assay; in the data active means inhibition above about 40%
FLuc counter = full-length luciferase signal inhibition, confirmation, counter-screen for Mdm2/MdmX interaction inhibitor project, cell-based, single concentration, SaOS-2; SaOS-2 full-length luciferase counterscreen, luminescence; actives 77% (n = 6,200); inhibition, % at 8 µM; shares compounds with Mdm2-MdmX inh; AID 504607, 2011;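 active means mean inhibition at 8 µM reaching about 37%, which flags the compound as non-specific, limit read from the data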;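 further: p53-null SaOS-2 cells with luciferase driven by a doxycycline-inducible promoter; compound on cells about two nights before reading with doxycycline added after day one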
* hit, by the source's call; u = inconclusive; x = no result given.

SMILES	aSyn 5UTR inh	Mdm2-MdmX inh	CSC inhib	697 NFkB inh	Gli-Sufu antag	Jurkat NFkB inh	Mdm2-MdmX conf	others
Cn1c(O)c(/C=C2\C=Nc3ccccc32)sc1=Nc1ccc(C(=O)O)cc1	5.5	34.6	6.5	-10.3	-27.6	0.8	x
COCCNC(=S)N/N=C/c1ccc(OCc2ccc(C(=O)OC)cc2)cc1	-6.1	5.2	x	2.0	-22.8	-4.2	x
CCN1C(=NCCOC)N[C@@H](c2ccccc2)[C@H](C(=O)OC)[C@H]1C	x	3.7	-15.6	-4.3	0.9	-10.5	x
CC(=O)NC(c1ccccc1)c1cc([N+](=O)[O-])c2cccnc2c1O (stereo not drawn)	-18.1	63.3*	119.7*	-236.5	-1.7	13.1	67.0*	FLuc counter=49.6*
COc1ccccc1NS(=O)(=O)c1cc(N=N/C(C(=O)Nc2ccc(Cl)cc2)=C(/C)O)ccc1C	x	-3.3	-2.0	-2.2	7.7	11.0	x
CCCCC[C@H](O)/C=C/[C@H]1CCC(=O)[C@@H]1CCCCCCC(=O)N1CCCCC1CO (stereo partly drawn)	21.6	60.4*	19.3	-8.8	8.0	11.0	43.5*	FLuc counter=54.2*
COc1ccc(-c2noc(CSc3nc4sc(C)c(C)c4c(=O)n3-c3ccccc3)n2)cc1OC	6.4	50.0*	-7.8	-30.7	3.0	13.3	32.4
Cc1cccc(-c2sc(Nc3ccccc3)n[n+]2-c2ccc(F)cc2)c1	-22.4	-5.4	-13.6	22.4	14.8	-28.5	x
C=CCNc1cc(C)oc(=O)c1C(=O)CCC	8.5	-5.1	-23.0	3.2	-5.7	-16.1	x
Cc1ccc2nc(N(CCCN(C)C)C(=O)c3ccc(Br)s3)sc2c1	-1.0	22.6	-0.8	17.7	24.4	-12.3	x
Cc1ccc(N=c2oc3cc(O)ccc3cc2C(N)=O)cc1	-13.9	83.7*	33.9	-142.2	-9.2	0.3	53.2*	FLuc counter=17.2
COc1ccccc1CCNC(=O)c1cc(-c2ccccn2)nc2ccc(Br)cc12	-3.2	9.5	-6.9	2.7	x	6.4	x
Cc1ccccc1Cn1c(CN2CCN(c3ccc(F)cc3)CC2)nc2c1c(=O)n(C)c(=O)n2C	18.3	62.1*	58.2	-61.9	x	-1.2	27.6
NC(N)=Nc1nc(-c2ccccc2)c2cc(F)ccc2n1	4.9	66.4*	7.3	-15.5	-6.9	11.1	59.8*	FLuc counter=48.8*
COc1ccc(/C(C)=N/NC(=O)c2nnn(-c3nonc3N)c2-c2ccccc2)cc1	7.5	60.8*	x	-20.3	-4.9	-18.1	9.3
O=C(/C=C/Nc1ccccc1Br)c1ccccn1	114.3*	75.3*	-10.9	-27.8	-75.5	41.7	75.6*	FLuc counter=24.0
COc1ccc(C(=O)NC(C)CCc2ccccc2)c(O)c1 (stereo not drawn)	-57.0	14.6	7.3	-28.1	0.6	4.4	x
COc1ccccc1NC(=O)CSc1nnc(C2CCCCC2)n1C	-6.4	-11.2	-11.3	2.9	-5.3	-10.6	x
Cc1ccc(C(=O)C2CCN(CC(=O)Nc3ccc(N(C)C)cc3)CC2)cc1	15.2	1.4	8.7	28.7	11.1	16.2	x
CSc1nnc(NC(=O)c2nc(S(=O)(=O)Cc3ccccc3F)ncc2Cl)s1	-9.4	100.3*	u	-81.1	5.1	-2.4	57.1*	FLuc counter=52.1*
CCCc1ccc(C2C3=C(CC(C)(C)CC3=O)NC3=C2C(=O)c2ccccc23)cc1 (stereo not drawn)	-14.0	76.0*	88.7*	14.4	3.7	-12.1	-2.0
Cc1cc(C)nc(N/N=C/c2cc(Br)ccc2O)n1	18.7	75.3*	40.5	-18.2	24.9	26.7	75.6*	FLuc counter=26.2
Cc1cccc(NC(=O)c2cc(-c3ccc(C)s3)nc3ccccc23)n1	-93.3	73.4*	51.4	17.5	-4.4	14.5	59.0*	FLuc counter=83.3*
CCN(CC(=O)Nc1c(F)cccc1F)C(=O)CCN1C(=O)c2cccc([N+](=O)[O-])c2C1=O	0.6	4.9	-3.2	-0.8	2.0	3.2	x
CC(=O)n1cc([C@@H]2C=C(C(=O)NCc3ccccc3)O[C@H](OCc3ccc(CO)cc3)C2)c2ccccc21	8.7	9.3	16.0	-21.4	-7.1	13.6	x
SMILES	aSyn 5UTR inh	Mdm2-MdmX inh	CSC inhib	697 NFkB inh	Gli-Sufu antag	Jurkat NFkB inh	Mdm2-MdmX conf	others
CCN(CC(=O)NC1CCS(=O)(=O)C1)S(=O)(=O)c1ccc(Br)cc1 (stereo not drawn)	x	23.9	-8.3	14.0	-7.2	16.1	x
CCN(CC)S(=O)(=O)c1ccc(C(=O)NCCOC(=O)c2ccc(F)cc2F)cc1	-7.2	1.2	-14.8	-13.5	-13.8	-16.4	x
CC1(C)N=C(N)N=C(N)N1c1cccc(C(=O)O)c1	-4.5	-2.2	-9.1	10.0	-42.5	2.7	x
COc1cc(/C=C2\CCOC2=O)cc(OC)c1OC	-1.5	0.3	-0.1	-14.5	10.4	-10.3	x
CCC(C)Sc1nc2c(cnn2-c2ccc(C)c(C)c2)c(=O)[nH]1 (stereo not drawn)	37.3	10.7	12.9	-11.3	2.6	0.2	x
COc1ccc2nc(N3C(=O)/C(=C/c4ccccc4)NC3=S)sc2c1	-9.3	54.1*	-3.2	-8.8	0.2	5.8	37.5
CC1(C)C(=O)Nc2ccccc2N1C(=O)Cn1ncc(Cl)c(Cl)c1=O	-167.1	100.4*	u	-20.7	2.6	23.7	91.2*	FLuc counter=39.9*
COc1cc2ccccc2cc1C(=O)N(CCN(C)C)c1nc2c(OC)ccc(OC)c2s1	38.0	60.6*	37.2	14.6	x	-5.2	22.4	FLuc counter=66.3*
COc1ccccc1C(=O)Nc1ccc(N2CCN(C(C)=O)CC2)cc1	-5.2	38.9	x	-0.2	-2.8	-3.4	x
Cc1nnn(-c2nonc2N)c1C(=O)N/N=C/c1ccccc1O	67.8*	55.8*	24.4	-80.1	34.7	37.8	61.0*	FLuc counter=50.9*
CCc1c(C)sc(NC(=O)c2cc(-c3cc(OC)ccc3OC)on2)c1C#N	10.8	96.8*	29.8	11.2	-0.5	7.0	45.9*	FLuc counter=67.9*
Cc1ccc(-c2nn(-c3ccccc3)cc2CO)cc1	-103.6	-63.9	8.7	-42.7	-42.9	-52.0	x
C=C(C)C1Cc2c(C)nn(-c3nc(C)cc(C)n3)c2C1 (stereo not drawn)	17.1	55.4*	-20.3	-46.1	4.9	2.5	8.9

Source: PubChem BioAssay (several laboratories)
